The values that follow come from ChEMBL document CHEMBL5308541, “MAIP: An Open-Source Tool to Enrich High-Throughput Screening Output and Identify Novel, Druglike Molecules with Antimalarial Activity” (ACS Med Chem Lett, 2023).

Usually % Inhibition stands for the relative decrease from the control value, in per cent.

Each structure is given as a SMILES string. About 420 (8.8%) of roughly 4,800 compounds showed an effect of 50% or more. For the sample, strong results were picked, then their nearest neighbours and some compounds at random.

This experiment concerns Plasmodium falciparum. Kind of experiment: Confirmatory screen in NF54 nanoGlo assay, in single point, at 2uM, 72h. The class given is functional, Erythrocyte. To be noted: timepoint 72 hour.
As to `OCCN1CCC(NCCc2cc(Cl)cc(Cl)c2)CC1`, the “% Inhibition” value is listed as 28%.

Consider `O[C@@]1(c2c[nH]nn2)CCN(c2ccnc3cc(Cl)ccc23)C1`, for which the “% Inhibition” value is listed as 59%.

For the molecule `O=C(CCc1nnc(-c2ccc(-c3ccccc3)cc2)o1)NC[C@@H]1CCCN2CCCC[C@H]12`, the “% Inhibition” value was determined as 56%.

Regarding `Cc1ccc2nc(-c3cccc(NC(=O)c4ccc(OC(F)(F)F)c(Cl)c4)c3)[nH]c2n1`, the “% Inhibition” value stood at 72%.

`Cc1cnccc1NCCNCc1cccc(OCCCCN2CCOCC2)c1`: the “% Inhibition” value was determined as 95%.

As to `OC1CN(Cc2cnc(C3CCCCC3)nc2)CCC1Nc1ncccn1` (centres undefined), the “% Inhibition” value turned out to be 1%.

As to `COC(CN(Cc1nc(N)nc(Nc2ccc(C)cc2)n1)Cc1nc(N)nc(Nc2ccc(C)cc2)n1)OC`, the “% Inhibition” value was determined as 84%.

`CN(CCCn1ccnc1)c1ccnc2cc(Br)ccc12`: the “% Inhibition” value amounted to 99%.

In the case of `CNc1nc(C)c(-c2ccnc(Nc3cccc(S(C)(=O)=O)c3)n2)s1`, the “% Inhibition” value is 58%.

Take `Cc1cc(N2CCC(NC3CCCC3Cc3ccc(F)cc3)CC2)nc(N)n1` (centres undefined): the “% Inhibition” value is 96%.

Consider `C[C@@H](CNC1CCN(C2CCN(C)CC2)CC1)c1cccc(Cl)c1`, for which the “% Inhibition” value is recorded as 98%.

Consider `CNc1nc(N2CCN(CC(=O)NC3CCCCC3)CC2)nc2ccccc12`, for which the “% Inhibition” value is 23%.

`CN(C)C1(CNc2nc(C(F)(F)F)nc3cc(F)ccc23)CCCCCC1`: the “% Inhibition” value is recorded as 61%.

Regarding `CCN1CCN(c2ccccc2CNCCC2CCN(C)CC2)CC1`, the “% Inhibition” value is reported as 18%.

As for `CCN(Cc1[nH]c2ccc(Cl)cc2c1C)CC1CCN(C2CCN(C)CC2)CC1`, the “% Inhibition” value was 89%.

As for `CN1CCC(Oc2ccc(NC(=O)c3cn4ccnc4s3)cn2)CC1`, the “% Inhibition” value was 86%.

Turning to `CC(CNc1nc(NCC(C)N2CCOCC2)c2cc(Cl)ccc2n1)N1CCOCC1` (centres undefined), the “% Inhibition” value is 87%.

Turning to `Cc1cc(N2CCC(N(C)Cc3cc(-c4ccccc4)n[nH]3)CC2)nc(N)n1`, the “% Inhibition” value amounted to 21%.

Regarding `CN(C[C@H](O)COc1ccccc1CN1CCC(c2ccncc2)CC1)C1CCCCC1`, the “% Inhibition” value is recorded as 39%.

`COc1cc2nc(NCC3(N4CCN(C)CC4)CCCC3)cc(C)c2cc1OC`: the “% Inhibition” value is recorded as 84%.

In the case of `Cc1cc(NC[C@H]2CN(CC(C)C)CCO2)c2ccccc2n1`, the “% Inhibition” value was found to be 26%.

Consider `Cn1nnc(C(=O)N2CCCCC23CCCCCC3)n1`, for which the “% Inhibition” value turned out to be 68%.

For the molecule `N#Cc1ccc(N2C[C@H](COCC3CC3)C3(CCN(Cc4cccc(O)c4)CC3)C2)cc1C(F)(F)F`, the “% Inhibition” value turned out to be 80%.

In the case of `CCCc1cccc(CNC2CCN(C3CCN(C)CC3)CC2)c1`, the “% Inhibition” value is listed as 58%.

In the case of `C[C@H]1CCCN(CCNC(=O)c2ccc(-c3ccc4c(=O)[nH]ccc4c3)cc2)C1`, the “% Inhibition” value was found to be 58%.

Consider `COC(=O)c1cn(CCNc2ccnc3cc(Cl)ccc23)cc2c(O)nnc1-2`, for which the “% Inhibition” value is given as 95%.

`O[C@@H](CNCc1cc2cc(Cl)c(Cl)cc2[nH]1)c1ccc(F)cc1`: the “% Inhibition” value came to 79%.

Regarding `Cc1ccc2[nH]c(-c3cc4n(n3)CCN(c3ccnc(N)n3)C4)nc2c1C`, the “% Inhibition” value was found to be 89%.

As for `COc1ccc2[nH]cc(C3=CCN(c4ccc5nnc(-c6ccccc6F)n5n4)CC3)c2c1`, the “% Inhibition” value turned out to be 51%.

Consider `CN(C)C1CCN(CCN[C@H]2CCc3ccc(F)cc32)CC1`, for which the “% Inhibition” value is recorded as 85%.

Turning to `Cc1cccc(Nc2ccnc(Nc3ccc(N4CCN(C)CC4)cc3)n2)c1`, the “% Inhibition” value came to 93%.

As for `CC1CN(c2ccccc2NC(=O)c2ccc(-c3cnco3)cc2)CC(C)O1` (centres undefined), the “% Inhibition” value is reported as -6%.

Take `Fc1cccc(Cl)c1CN1CCC(NC[C@H]2CCCOC2)CC1`: the “% Inhibition” value came to 24%.

On to `CC(C)c1ccc(-c2nc(CN3CCCCC3)cc(CN3CCCCC3)c2O)cc1`, for which the “% Inhibition” value amounted to 93%.

Take `COc1ccc2[nH]cc(-c3ccc(N)nc3)c2c1`: the “% Inhibition” value came to -7%.

Turning to `Cc1nc2ccc(Oc3ccccc3)cc2c(O)c1CN(C)C1CCN(C)CC1`, the “% Inhibition” value was 22%.

Consider `O=C(NCC1CC1)c1cc2c(OCc3ccc(Cl)cc3)cccc2[nH]1`, for which the “% Inhibition” value is on record as 57%.

As for `Nc1ccc(-c2cc(OC(F)(F)F)ccc2O)cn1`, the “% Inhibition” value is listed as 11%.

For the molecule `CCOc1cccc(N2CCN(C(=O)c3cc(-c4ccc(F)cc4)[nH]n3)CC2)n1`, the “% Inhibition” value is 32%.

For the molecule `O[C@H]1CCN(Cc2ccccc2CNc2cccc(-n3ccnc3)n2)C1`, the “% Inhibition” value is recorded as 94%.

Regarding `c1cc(CNC2CCN(C[C@H]3CCOC3)CC2)c2cc[nH]c2c1`, the “% Inhibition” value is on record as -7%.

Consider `c1ccc2c(CNCCC3CCN(c4ccncc4)CC3)csc2c1`, for which the “% Inhibition” value stood at 77%.

For the molecule `c1ccc2c(Nc3ccc4[nH]cnc4c3)c3ccccc3nc2c1`, the “% Inhibition” value amounted to 98%.

Take `CN(C)C1(CNc2nc(C(F)(F)F)nc3cc4c(cc23)OCO4)CCCCCC1`: the “% Inhibition” value is reported as 49%.

In the case of `COc1ccccc1-c1csc(C2CCN(CC[C@H]3CCCN3C)CC2)n1`, the “% Inhibition” value is 26%.

Turning to `Cc1c(CN2CCC(O)(Cn3ccnc3)CC2)[nH]c2c(Cl)cccc12`, the “% Inhibition” value came out at 96%.

On to `Cc1ccc2nc(NC[C@H]3CCN(C4CC4)C3)cc(C)c2c1`, for which the “% Inhibition” value stood at 93%.

In the case of `CN1CCN(CCNC2CCN3CCCC3C2)C(c2ccccc2)C1` (centres undefined), the “% Inhibition” value was found to be 32%.

Take `Brc1cccc(NCCNC2CCN(Cc3cccnc3)CC2)c1`: the “% Inhibition” value worked out at 36%.

In the case of `O=C(NC1CCN(CCOc2ccc(Cl)cc2)CC1)c1c[nH]c2ccncc2c1=O`, the “% Inhibition” value amounted to 92%.

`Brc1ccc2[nH]c3c(c2c1)CCCC3NC1CCc2[nH]cnc2C1` (centres undefined): the “% Inhibition” value is 97%.

As for `Cc1nc(N2CCN(C)CC2)cc(N2CCN(S(=O)(=O)c3ccccc3C(F)(F)F)CC2)n1`, the “% Inhibition” value turned out to be 67%.

Regarding `Cc1cccc(N2CCC(NCc3cc(C)cc(CN4CCN(C)CC4)c3C)CC2)c1`, the “% Inhibition” value is recorded as 61%.

On to `Cc1cc(N2CCC(NC3CCNC(c4ccccc4)C3)CC2)nc(C)n1` (centres undefined), for which the “% Inhibition” value amounted to 30%.
